# Experimental data as given in PubChem BioAssay (NCI).
# The panel holds about 83,000 compounds, 20% with a hit somewhere; the sample as a whole holds those more often.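 How to read the values: 0–100, growth inhibition (40 = 60% inhibited); 0, no net growth; -100 to 0, cell death (-40 = 40% of starting cells died; -100 = all dead).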 Activity calls are given as the source filed them.
# Test system: NCI-H23 lung
# Assay: NCI-60 one-dose screen, 48 h (100 = growth as untreated, 0 = no growth, -100 = all killed)
# Settings: 10 µM unless noted
# Description: Growth inhibition of the NCI-H23 human Non-Small Cell Lung tumor cell line is measured as a screen for anti-cancer activity. Cells are grown in 96 well plates and exposed to the test compound for 48 hours. Compounds are tested at a single concentration, which is 10^-5 M for most compounds. The reported endpoint is percent growth (GI% or GIPRCNT), where numbers from 0 - 100% represent growth inhibition, and numbers from -100% - 0 represent cell death. For example, a value of 40 represents 60% growth inhibition. A value of 0 means no net growth occurred over the course of the experiment. A value of -40 indicates 40% of cells at the beginning of the experiment died by the end of the experiment. A value of -100 means all cells are dead at the end of the experiment.
# NCI-60 Human Tumor Cell Lines Screen was performed using the standard one-dose NCI protocol, which is described in more detail at https://dtp.cancer.gov/discovery_development/nci-60/default.htm.
# Compounds with GIPRCNT values below 10 were considered active. Activity score was based on GIPRCNT using the following formula: […]
# Score is 0 for GIPRCNT values of 100 or above, 50 for GIPRCNT values of 0, and 100 for GIPRCNT values of -100.
row,Compound,growth
1,CC(=O)Nc1ccc(/C=C/C(=O)c2ccccc2)cc1,102% (inactive)
2,N=c1ccc2nc3ccc(N)cc3sc-2c1,12.8% (inactive)
3,COC1=C(OC)C(=O)C(CCCCCCCCCC[P+](c2ccccc2)(c2ccccc2)c2ccccc2)=C(C)C1=O,-8.24% (active)
4,N/C(=N\C(N)=N\c1nc2ccccc2s1)c1ccncc1,77.7% (inactive)
5,O=C(CSc1nc2ccccc2[nH]1)Nc1ccc(-c2nc3ccccc3s2)c(Cl)c1,-32.5% (active)
6,Cc1cc(N/N=C/c2nc(-c3ccccc3)oc2C)c2cc(Cl)ccc2n1,-19.6% (active)
7,CC12CCC3C4(C)COC(c5ccco5)OC4CCC3(C)C1CC(C1=CCOC1=O)O2 (stereo not given),103% (inactive)
8,Cc1c(C(N)=O)sc2c1c(=O)n(Cc1ccccc1)c1nnc(Nc3ccccc3)n21,101% (inactive)
9,COc1ccc(C2C=C(c3ccc(OC)c(OC)c3)N=C3SC=C(C)N32)c(Br)c1 (stereo not given),99.2% (inactive)
10,CC(C)CSc1nc(NN)c(C#N)c(-c2ccc(F)cc2)n1,70.4% (inactive)
11,ClC(Cl)c1nc(-c2cccnc2)n2nc(-c3ccccc3)cc2n1,-39.3% (active)
12,O=[N+]([O-])c1cc(S(=O)(=O)Oc2ccccc2)ccc1Cl,30.7% (inactive)
13,O=[N+]([O-])c1ccc(Sc2ncccn2)c([N+](=O)[O-])c1,53.5% (inactive)
14,Cc1cc(N)n(S(=O)(=O)c2oc(-c3ccccc3)nc2C#N)n1,90.3% (inactive)
15,O=C(Nc1ccncc1)C(=O)c1cn(S(=O)(=O)c2ccc(Oc3ccccc3)cc2)c2ccccc12,77.5% (inactive)
16,Cc1ccc(S(=O)(=O)NCCCNc2cc(-c3cn(C(C)(C)C)nc3-c3cccc(O)c3)ccn2)cc1,77% (inactive)
17,O=Nc1c(-c2cccc([N+](=O)[O-])c2)nc2ncccn12,83.4% (inactive)
18,COc1cc(C(=O)/C=C/c2ccc3nc(-c4cc(F)cc(F)c4)sc3c2)cc(OC)c1OC,99.3% (inactive)
19,Cc1ccc(C(=O)NCCCNc2nccc(-n3ccc4cccnc43)n2)cc1,102% (inactive)
20,CCN(CC)CCC(CNc1ccnc2cc(Cl)ccc12)c1ccccc1 (stereo not given),80.3% (inactive)

row,Compound,growth
1,CCOC(=O)/C(C#N)=C1/C(=O)Nc2ccccc21,108% (inactive)
2,COc1ccc(/C=C2/C(=O)NC(SCC(=O)N3CCN(c4cc5c(cc4F)c(=O)c(C(=O)O)cn5C4CC4)CC3)=NC2N)cc1OC (stereo not given),102% (inactive)
3,COc1ccc(-c2cc3c(OC)c(OC)c(OC)cc3oc2=O)cc1,59.1% (inactive)
4,Cc1ccc(S(=O)(=O)c2nc(-c3ccccc3)oc2S(C)(=O)=O)cc1,76.3% (inactive)
5,Cc1c(C(=O)/C=C/c2csc3ccccc23)[n+](=O)c2ccccc2n1[O-],44.4% (inactive)
6,COc1cc(/C(C#N)=C/c2ccc3c(c2OC)OCO3)cc2c1OCO2,30.9% (inactive)
7,COc1ccc(Nc2[nH]n3c(=O)cc(C)nc3c2C(N)=O)c(OC)c1,100% (inactive)
8,Clc1cccc(-c2cc(-c3ccc4c(c3)OCCO4)[nH]n2)c1,40% [25 µM] (inactive)
9,Clc1ccc2c(NC3CCC(NC4CCCCC4)CC3)ccnc2c1 (stereo not given),68.1% (inactive)
10,COc1cc(NCCCCCN)c2ncccc2c1,100% (inactive)
11,Cc1nn(-c2ccc([N+](=O)[O-])cc2)c2ncnc(NCCc3ccccc3)c12,95.9% (inactive)
12,Cc1ccc(S(=O)(=O)NC(=O)n2cc(-c3ccncc3)c(-c3ccc(Cl)c(O)c3)n2)cc1,108% (inactive)
13,CC(C)C1=CC2=C(C=O)C[C@@H]3[C@](C)(CCC[C@@]3(C)C(=O)OCC#CCN3CCCC3)[C@H]2CC1,62.2% (inactive)
14,CC(C)(C)n1cc(-c2ccnc(NCCNS(=O)(=O)c3ccc(F)cc3)c2)c(-c2cccc(O)c2)n1,58.2% (inactive)
15,Cc1ccc(S(=O)(=O)n2cc(C(=O)C(=O)Nc3ccncc3)c3ccccc32)cc1,36.4% (inactive)
16,CCCCCCCCCCCCCCCCCCNC(=O)[C@H]1CSC(c2cccs2)N1 (stereo not given in full),18.9% (inactive)
17,O=C(Nc1ccc2c(c1)OCO2)C(=O)c1c[nH]c2cc(F)ccc12,79.6% (inactive)
18,CCO/C=N/C1=C(C#N)C(c2ccc(Cl)cc2)c2c(c3ccccc3n(C)c2=O)O1 (stereo not given),80.3% (inactive)
19,O=C(c1ccccc1)C1OC1c1ccc([N+](=O)[O-])cc1 (stereo not given),48.1% (inactive)
20,CCCCCCCCN(CCCCCCCC)CCCCCCNc1cc(OC)cc2cccnc12,55.6% (inactive)
